# From PubChem BioAssay (Tox21)
# Several values for one entry are separate records, joined by “and”; a condition that tells them apart may be missing. Equal entries are not always repeated. Records with an inconclusive call do not appear. Where a call stands in place of a potency, no number is given. Some compounds were tested as several samples or in several runs, with calls that do not always agree. Activity calls are given as the source filed them. Unless noted, calls come from the whole dose curve.
# Assay: qHTS assay for small molecule agonists of the p53 signaling pathway (AID 651631); note: nearly all actives have a fitted effect of over 15% in size; note: potency is the fitted concentration of half-maximal effect
# Conditions: HCT-116 p53RE-bla reporter, beta-lactamase FRET ratio, 16 h; series mostly up to 73.3 µM; activation: at the top concentration
# Outline: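 Beta-lactamase reporter activity under p53 response elements was quantified in HCT-116 cells by FRET fluorescence, following 16 h incubation with test compounds at 37 °C and 2 h substrate development at room temperature.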
SMILES,Potency,activation
CNCC(O)c1ccc(O)cc1 (stereo not drawn),inactive,
Clc1cnc(Oc2ccc(Oc3ncc(Cl)cc3Cl)cc2)c(Cl)c1,inactive,
COC(C)(C)CCCC(C)C/C=C/C(C)=C/C(=O)OC(C)C (stereo not drawn),inactive,
COc1nc(NC(C)C)nc(NC(C)C)n1,,-0.234% (inactive)
CN(C)C(=O)Nc1cccc(C(F)(F)F)c1,inactive,
Nc1nc(N)nc(NC2CC2)n1,inactive,
Nc1ccc([As](=O)(O)O)cc1,inactive,
CCOP(=S)(OCC)Oc1ccc([N+](=O)[O-])cc1,inactive,
CCCOC(=O)c1ccccc1C(=O)OCCC,,3.55% [at 95.1 µM] (inactive)
CC(=O)C1CCOC1=O (stereo not drawn),,4.77% [at 95.1 µM] (inactive)
CC[N+](=O)[O-],inactive,
Cc1ccc(N)cc1,inactive,
Cl/C=C/Cl,inactive,
Nc1cccc(Cl)c1,inactive,
CCOP(=S)(OCC)Oc1cc(C)nc(C(C)C)n1,inactive,
O=C(O)COc1ccccc1,inactive,

SMILES,Potency,activation
Cc1cccc(C)c1NC(=O)CN1CCCC1=O,inactive,
Nc1ncc([N+](=O)[O-])s1,inactive,
CCCCC(CC)C(=O)Cl (stereo not drawn),,-2.48% [at 95.1 µM] (inactive)
ClCCOCCCl,inactive,
COS(=O)(=O)OC,inactive,
FC(F)(F)c1ccc(Cl)cc1,inactive,
CCSC(=O)N1CCCCCC1,inactive,
Cc1cccc(N)c1C,inactive,
CCOC(=O)CC(SP(=O)(OC)OC)C(=O)OCC (stereo not drawn),inactive,
CC(C)c1cccc(C(C)C)c1O,inactive,
Cc1cc(O)ccc1Cl,inactive,
O=C(O)CCCc1ccc(N(CCCl)CCCl)cc1,23.7 µM (active) and 61.4 µM (active) and 34.4 µM (active),
O=[N+]([O-])c1ccc(Cl)cc1,,1.21% (inactive)
CN(C)C(=O)C(c1ccccc1)c1ccccc1,inactive,
Nc1cc(Cl)cc(Cl)c1,inactive,

# Assay: qHTS assay for small molecules that induce genotoxicity in human embryonic kidney cells expressing luciferase-tagged ATAD5 (AID 651632; active = well fitted activation curve with a large enough effect in the repeat runs; note: nearly all actives have a fitted effect of over 15% in size)
# Conditions: HEK293T ATAD5-luciferase induction, 16 h; series mostly up to 83.3 µM; activation: at the top concentration
# Outline: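 Cells were seeded at 2,000 per well, dosed with compound, and incubated 16 hr at 37C in 5% CO2. Luciferase activity was then quantified after a 30 min room-temperature incubation with Amplite.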
SMILES,Potency,activation
CNCC(O)c1ccc(O)cc1 (stereo not drawn),inactive,
Clc1cnc(Oc2ccc(Oc3ncc(Cl)cc3Cl)cc2)c(Cl)c1,inactive,
COC(C)(C)CCCC(C)C/C=C/C(C)=C/C(=O)OC(C)C (stereo not drawn),inactive,
COc1nc(NC(C)C)nc(NC(C)C)n1,inactive,
CN(C)C(=O)Nc1cccc(C(F)(F)F)c1,inactive,
Nc1nc(N)nc(NC2CC2)n1,inactive,
Nc1ccc([As](=O)(O)O)cc1,inactive,
CCOP(=S)(OCC)Oc1ccc([N+](=O)[O-])cc1,inactive,
CCCOC(=O)c1ccccc1C(=O)OCCC,inactive,
CC(=O)C1CCOC1=O (stereo not drawn),,-1.81% [at 95.3 µM] (inactive)
CC[N+](=O)[O-],inactive,
Cc1ccc(N)cc1,inactive,
Cl/C=C/Cl,inactive,
Nc1cccc(Cl)c1,inactive,
CCOP(=S)(OCC)Oc1cc(C)nc(C(C)C)n1,inactive,
O=C(O)COc1ccccc1,inactive,

SMILES,Potency,activation
Cc1cccc(C)c1NC(=O)CN1CCCC1=O,inactive,
Nc1ncc([N+](=O)[O-])s1,inactive,
CCCCC(CC)C(=O)Cl (stereo not drawn),inactive,
ClCCOCCCl,inactive,
COS(=O)(=O)OC,inactive,
FC(F)(F)c1ccc(Cl)cc1,inactive,
CCSC(=O)N1CCCCCC1,inactive,
Cc1cccc(N)c1C,inactive,
CCOC(=O)CC(SP(=O)(OC)OC)C(=O)OCC (stereo not drawn),inactive,
CC(C)c1cccc(C(C)C)c1O,inactive,
Cc1cc(O)ccc1Cl,inactive,
O=C(O)CCCc1ccc(N(CCCl)CCCl)cc1,,2.08% (inactive)
O=[N+]([O-])c1ccc(Cl)cc1,inactive,
CN(C)C(=O)C(c1ccccc1)c1ccccc1,inactive,
Nc1cc(Cl)cc(Cl)c1,inactive,

# Assay: qHTS assay for small molecule agonists of the p53 signaling pathway - cell viability (AID 651633); note: nearly all actives have a fitted effect of over 30% in size; note: potency is the fitted concentration of half-maximal effect
# Conditions: p53RE-bla HCT-116 viability, ATP luminescence, 16 h; series mostly up to 83.3 µM; activity change, negative = cytotoxicity: at the top concentration
# Outline: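 p53RE-bla cells, seeded at 4,000 per well and rested 5 h at 37 C/5% CO2, received compounds in DMSO for 16 h at 37 C. CellTiter-Glo was then added, and luminescence was read after 30 min at room temperature to gauge cytotoxicity.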
SMILES,Potency,"activity change, negative = cytotoxicity"
CNCC(O)c1ccc(O)cc1 (stereo not drawn),inactive,
Clc1cnc(Oc2ccc(Oc3ncc(Cl)cc3Cl)cc2)c(Cl)c1,inactive,
COC(C)(C)CCCC(C)C/C=C/C(C)=C/C(=O)OC(C)C (stereo not drawn),inactive,
COc1nc(NC(C)C)nc(NC(C)C)n1,inactive,
CN(C)C(=O)Nc1cccc(C(F)(F)F)c1,inactive,
Nc1nc(N)nc(NC2CC2)n1,inactive,
Nc1ccc([As](=O)(O)O)cc1,inactive,
CCOP(=S)(OCC)Oc1ccc([N+](=O)[O-])cc1,inactive,
CCCOC(=O)c1ccccc1C(=O)OCCC,inactive,
CC(=O)C1CCOC1=O (stereo not drawn),,-1.92% [at 95.3 µM] (inactive)
CC[N+](=O)[O-],inactive,
Cc1ccc(N)cc1,inactive,
Cl/C=C/Cl,inactive,
Nc1cccc(Cl)c1,inactive,
CCOP(=S)(OCC)Oc1cc(C)nc(C(C)C)n1,inactive and 61.1 µM (active),
O=C(O)COc1ccccc1,inactive,

SMILES,Potency,"activity change, negative = cytotoxicity"
Cc1cccc(C)c1NC(=O)CN1CCCC1=O,inactive,
Nc1ncc([N+](=O)[O-])s1,inactive,
CCCCC(CC)C(=O)Cl (stereo not drawn),inactive,
ClCCOCCCl,inactive,
COS(=O)(=O)OC,inactive,
FC(F)(F)c1ccc(Cl)cc1,inactive,
CCSC(=O)N1CCCCCC1,inactive,
Cc1cccc(N)c1C,inactive,
CCOC(=O)CC(SP(=O)(OC)OC)C(=O)OCC (stereo not drawn),inactive,
CC(C)c1cccc(C(C)C)c1O,inactive,
Cc1cc(O)ccc1Cl,inactive,
O=C(O)CCCc1ccc(N(CCCl)CCCl)cc1,inactive,
O=[N+]([O-])c1ccc(Cl)cc1,inactive,
CN(C)C(=O)C(c1ccccc1)c1ccccc1,inactive,
Nc1cc(Cl)cc(Cl)c1,inactive,
